Measured values published in PubChem BioAssay.
Active and inactive are the calls of the source.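 The calls were made as follows, unless noted: active = compound raises GLP1 secretion from the human gut endocrine cells, with no numeric limit stated; inactive = the rest.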 Starred links: 1 amine or outer side, 2 acyl side, 3 side chain; linkers in the order of their positions; H or OH if unused. Positions of bridges follow the written chain, without caps; N, C: chain ends. Non-standard residues stand in square brackets, D forms with d. Residues, ends and D or L forms follow the SMILES beside them. ξ: configuration not given here. *: point of attachment. ΔAla(3-NHCONH2) = NC(=O)NC=C(N)C(=O)O; X1 = NC1=NCCC(C(N[*:1])C(=O)[*:2])N1; ξβ3hOrn = NCCCC(N)CC(=O)*; Dap = NC[CH](N)C(=O)O

Experiments:
[1] = stimulators of nuclear beta-catenin in C2C12, primary screen, imaging, WNT3A-conditioned medium, mouse C2C12, NPC library (AID 1117326; in the data active = nuclear beta-catenin stimulation mostly above about 4.2%, no sharp cut-off; inactive = mostly below about 10%; also: reference of the scale not given here); settings: stronger effect = higher value
[2] = stimulators of insulin release from INS-1E, primary screen, cell-based, 5 mM glucose, NPC library (AID 1117329;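 active = compound raises insulin release from rat beta cells at 5 mM glucose, no numeric limit stated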; also: reference of the scale not given here); settings: rat INS-1E insulin secretion, at 10 µM, stronger effect = higher value
[3] = growth inhibition of GSK3B-pretreated HCT116 cells – cell-based, CellTiter-Glo, 0.2 to 20 µM (AID 1117336;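 active = compounds lowering colon cancer cell viability after pretreatment blocking the GSK3B kinase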); settings: HCT116 viability after GSK3B inhibitor, at 20 µM, stronger effect = higher value
[4] = inhibition of endothelial tube formation, primary screen, imaging, VEGF stimulated, CD31 staining, tube area, NPC library (AID 1117340;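 active = compound that reduces growth-factor-driven endothelial tube area in a mixed cell culture, no cutoff stated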); settings: VEGF-stimulated ADSC/ECFC co-culture, at 10 µM, stronger effect = higher value
[5] = glucagon-like peptide 1 release enhancers, primary assay, NCI-H716 cell line, NPC library (AID 1117341); settings: NCI-H716 cells, at 10 µM, stronger effect = higher value; also: reference of the scale not given here
[6] = HCT116 colon cancer cell growth inhibition, primary screen, CellTiter-Glo luminescence, NPC library (AID 1117342;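 active = compounds that lower survival of HCT116 colon cancer cells in the luminescence readout, no numeric limit stated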); settings: at 20 µM (top of the series)
[7] = CellTiter-Glo luminescent readout of SW480 viability loss, NPC library primary (AID 1117343;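 active = compounds that lower viability of the colon cancer cells in the luminescence readout, with no numeric limit stated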); settings: CellTiter-Glo luminescence; at 20 µM (top of the series)
[8] = decreased DLD-1 cellular survival, CellTiter-Glo luminescent readout, NPC compound collection, primary HTS (AID 1117346;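 active = compounds that lower survival of DLD-1 colon cancer cells in the luminescence readout, no cutoff given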); settings: DLD-1 viability, CellTiter-Glo luminescence; at 20 µM (top of the series)

SMILES | nuclear beta-catenin stimulation ([1]; at 10 µM) | nuclear beta-catenin stimulation ([1]; stimulation, at 2 µM) [%] | insulin secretion stimulation [2] | viability decrease [3] | tube area decrease [4] | GLP1 secretion stimulation [5] | inhibition of viability [6] | viability decrease (inhibition) [7] | viability decrease (inhibition) [8]
Nc1nc(N)c(-c2ccccc2)s1 | 0.4% (inactive) | 2.2 | -2% (inactive) | -1.63% (inactive) | 16.7% (inactive) | 2.1% (inactive) | 10.2% (inactive) | 48.5% (inactive) | 2.53% (inactive)
CCCCCCCCC=CCCCCCCCC(=O)NCCOC(=O)CC(C(=O)O)S(=O)(=O)O (centres undefined) | 0.3% (inactive) | -0.7 | 0.8% (inactive) | 36.1% (active) | 22.7% (inactive) | -1% (inactive) | 17.1% (inactive) | 63.4% (active) | 81.6% (active)
CCc1cc2cc(OC)c(OC)cc2c(Cc2ccccc2)n1 | 7.1% (inactive) | 3.1 | 15.8% (inactive) | 46.2% (inactive) | 18.5% (inactive) | 3.6% (inactive) | 41.3% (inactive) | -9.7% (inactive) | 25.5% (inactive)
O=C(CO)[C@@H](O)[C@H](O)[C@@H](O)C(=O)O | -2.6% (inactive) | -0.9 | 0.7% (inactive) | -2.4% (inactive) | -0.1% (inactive) | -5.4% (inactive) | 2.2% (inactive) | 0.3% (inactive) | -3.1% (inactive)
NCC[C@H](O)C(=O)N[C@@H]1C[C@H](N)[C@@H](O[C@H]2O[C@H](CN)[C@@H](O)[C@H](O)[C@@H]2O)[C@H](O)[C@@H]1O[C@H]1O[C@H](CO)[C@@H](O)[C@H](N)[C@@H]1O | 0.4% (inactive) | -1.1 | 1.1% (inactive) | -9.3% (inactive) | -7.9% (inactive) | 0.5% (inactive) | -2.7% (inactive) | -3.7% (inactive) | 0.5% (inactive)
Cc1c(C(C)C)c(=O)n(-c2ccccc2)n1C | -0.3% (inactive) | -0.2 | -0.6% (inactive) | -2.5% (inactive) | -2.7% (inactive) | 0.4% (inactive) | -15.5% (inactive) | 36.6% (inactive) | 8.15% (inactive)
CCCCCCCCCCCC(=O)[O][Sn]([CH2]CCC)([CH2]CCC)[O]C(=O)CCCCCCCCCCC | 75.9% (active) | 7.2 | 0% (inactive) | -72% (inactive) | 94.7% (active) | 49% (active) | 5.07% (inactive) | 133% (active) | 101% (active)
O=C1C(c2[nH]c3ccc(S(=O)(=O)O)cc3c2O)=Nc2ccc(S(=O)(=O)O)cc21 | -1.7% (inactive) | -0.3 | 5.5% (inactive) | 23.1% (inactive) | -3.9% (inactive) | 3% (inactive) | 11.5% (inactive) | 13.9% (inactive) | 7% (inactive)
COC(=O)C1=C(C)NC(C)=C(C(=O)OCCc2ccc(N3CCN(C(c4ccccc4)c4ccccc4)CC3)cc2)C1c1cccc([N+](=O)[O-])c1 (centres undefined) | 2.5% (inactive) | 0.7 | 0% (inactive) | 14.1% (inactive) | 44.2% (active) | -3.4% (inactive) | 32.3% (inactive) | 39.1% (inactive) | -1.2% (inactive)
O=C(OCC(COC(=O)c1cccnc1)(COC(=O)c1cccnc1)COC(=O)c1cccnc1)c1cccnc1 | -0.6% (inactive) | -0.3 | 1.6% (inactive) | -13.3% (inactive) | -11.4% (inactive) | 0.8% (inactive) | 17.4% (inactive) | -4.3% (inactive) | -2.7% (inactive)
CC(C)[C@H](N)C(=O)O | -0.1% (inactive) | 1.3 | 0.4% (inactive) | -2.3% (inactive) | -14.8% (inactive) | -4.1% (inactive) | 1.3% (inactive) | 11.9% (active) | 14.8% (inactive)
CN1CCN(C(=O)C2CCCCC2)CC1 | 0% (inactive) | -0.3 | 4.2% (inactive) | -2.7% (inactive) | -5.2% (inactive) | 5.1% (inactive) | 12% (inactive) | 28.1% (inactive) | 11.9% (inactive)
CCCCCCCCCCCCCCNCCO | 10.8% (inactive) | 10.6 | -1.5% (inactive) | 62.8% (active) | 103% (active) | 34.8% (active) | 32.6% (inactive) | 121% (active) | 103% (active)
O=C(O)C(Cc1cc(I)c(O)c(I)c1)c1ccccc1 (centres undefined) | 1.5% (inactive) | 0.8 | -0.6% (inactive) | 36.8% (inactive) | -29.6% (inactive) | -0.7% (inactive) | 40.4% (inactive) | 50.4% (active) | 14.4% (inactive)
O=C(CCOCCOCCOCCOCCC(=O)Nc1c(I)cc(I)c(C(=O)O)c1I)Nc1c(I)cc(I)c(C(=O)O)c1I | -0.1% (inactive) | -1.6 | 0.1% (inactive) | -4.7% (inactive) | -12% (inactive) | 0.3% (inactive) | -2.1% (inactive) | -14.8% (inactive) | -2.6% (inactive)
c1ccc(C(O[C@H]2CCCN(CCc3ccc4c(c3)OCO4)C2)c2ccccc2)cc1 | 0.9% (inactive) | 1.5 | 5.45% (inactive) | 100% (active) | -6.8% (inactive) | 0.6% (inactive) | 96.3% (active) | 101% (active) | 90.1% (active)

SMILES | nuclear beta-catenin stimulation ([1]; at 10 µM) | nuclear beta-catenin stimulation ([1]; stimulation, at 2 µM) [%] | insulin secretion stimulation [2] | viability decrease [3] | tube area decrease [4] | GLP1 secretion stimulation [5] | inhibition of viability [6] | viability decrease (inhibition) [7] | viability decrease (inhibition) [8]
O=C1Nc2cc(Cl)ccc2Oc2ccccc21 | 0% (inactive) | -0.5 | -0.2% (inactive) | 55.1% (active) | 17.8% (inactive) | -0.4% (inactive) | 10.7% (inactive) | -6.3% (inactive) | -57.3% (inactive)
CC(=O)OCC(=O)Nc1cc(C#N)cc(NC(=O)COC(C)=O)c1Cl | -0.4% (inactive) | -1.4 | 4% (inactive) | -0.6% (inactive) | -12.8% (inactive) | 3.3% (inactive) | 0.9% (inactive) | -20.3% (inactive) | 1.6% (inactive)
CN(C)CCN1CCN(c2cccc(Cl)c2)C1=O | 0.8% (inactive) | 0.1 | 2.6% (inactive) | 10.9% (inactive) | 8% (inactive) | 4% (inactive) | 50% (active) | 7.4% (inactive) | -1.8% (inactive)
CC(C)=CCC/C(C)=C/CC/C(C)=C/C(=O)OCC(=O)[C@@]1(O)CC[C@H]2[C@@H]3CCC4=CC(=O)C=C[C@]4(C)[C@H]3[C@@H](O)C[C@@]21C | -1% (inactive) | 0 | -2% (inactive) | 92.3% (active) | 107% (active) | -0.8% (inactive) | 98.2% (active) | 86.2% (active) | 88.5% (active)
COc1ccc(CCC(C)=O)cc1 | 0.1% (inactive) | 2.7 | 0.3% (inactive) | -3.4% (inactive) | -21% (inactive) | -3.2% (inactive) | -0.8% (inactive) | -0.7% (inactive) | -19.4% (inactive)
CCOC(=O)C1=C(O)c2ccccc2S(=O)(=O)N1C | -1.5% (inactive) | -0.7 | 0.9% (inactive) | -6% (inactive) | -19.5% (inactive) | -4% (inactive) | 10.3% (inactive) | 12% (inactive) | 4.2% (inactive)
CCCSS/C(CCO)=C(\C)N(C=O)Cc1cnc(C)nc1N | -1.4% (inactive) | -0.7 | 10.2% (inactive) | 33.3% (inactive) | 55.3% (active) | -4.8% (inactive) | 19.1% (inactive) | 45.4% (inactive) | 65.6% (active)
CC[N+]1(CC)CCC(=C(c2ccccc2)c2ccccc2)C1C (centres undefined) | -1.3% (inactive) | -2.2 | 1.7% (inactive) | -4.6% (inactive) | -9.4% (inactive) | 3.8% (inactive) | 22.7% (inactive) | 1.6% (inactive) | 34.6% (inactive)
O=C(O)/C=C\C(=O)O | 1.1% (inactive) | 1.9 | 2.7% (inactive) | -27.8% (inactive) | -3.6% (inactive) | -3.8% (inactive) | 4.1% (inactive) | 33.2% (inactive) | -11% (inactive)
NCCCC(N)CC(=O)NCC1NC(=O)C(CO)NC(=O)C(N)CNC(=O)C(C2CCN=C(N)N2)NC(=O)C(=CNC(N)=O)NC1=O (stereo not drawn) (H-[Dap]S[Dap](ξβ3hOrn)[ΔAla(3-NHCONH2)][X1]; lactam 1-C; configuration not given here) | 0.2% (inactive) | 1.8 | -0.9% (inactive) | 3.9% (inactive) | -1% (inactive) | -1.3% (inactive) | -22.2% (inactive) | -3.4% (inactive) | -12% (inactive)
CCN(CC)CC(=O)Oc1ccc(NC(C)=O)cc1 | -0.5% (inactive) | 6.1 | -0.7% (inactive) | 0.8% (inactive) | -10.3% (inactive) | -0.7% (inactive) | 1.8% (inactive) | 2.2% (inactive) | -9.7% (inactive)
C[C@H]1O[C@@H](O[C@H]2CC[C@@]3(C)[C@H](CC[C@@H]4[C@@H]3C[C@@H](O)[C@]3(C)[C@@H](C5=CC(=O)OC5)CC[C@]43O)C2)C[C@H](O)[C@@H]1O[C@H]1C[C@H](O)[C@H](O[C@H]2C[C@H](O)[C@H](O[C@@H]3O[C@H](CO)[C@@H](O)[C@H](O)[C@H]3O)[C@@H](C)O2)[C@@H](C)O1 | -1% (inactive) | -0.7 | -0.5% (inactive) | 65% (active) | 108% (active) | 8% (inactive) | 54.5% (active) | 69.4% (active) | 79.5% (active)
CCOC(=O)C(=O)CCCCCCl | 0.6% (inactive) | -1.9 | 1.45% (inactive) | 12.3% (inactive) | -8.5% (inactive) | -1% (inactive) | 12.6% (inactive) | 11.4% (inactive) | 0.1% (inactive)
CC1(C)OC[C@@H]2O[C@@]3(C(=O)O)OC(C)(C)O[C@H]3[C@@H]2O1 | -1.7% (inactive) | -0.3 | 4.8% (inactive) | -3% (inactive) | -12.4% (inactive) | -3.6% (inactive) | -1.6% (inactive) | 26.9% (inactive) | 0.3% (inactive)
CCCCCCCCCCCCCCCCCCNC(=O)OC1CCN(C(=O)OC[C@H](COC(=O)N(Cc2cccc[n+]2CC)C(=O)c2ccccc2OC)OC)CC1 | 10.2% (inactive) | 0.5 | 117% (active) | 110% (active) | 111% (active) | 213% (active) | 112% (active) | 131% (active) | 101% (active)
